Measurements as given in the supplement of paper PMC13380429.

System: Vero E6 infected with SARS-CoV-2
Experiment: inhibition of SARS-CoV-2 cytopathic effect; higher = more antiviral protection, active = above 15
Details: 48 h

Measured: inhibition of SARS-CoV-2 cytopathic effect

O=C(c1ccccn1)c1cnn2c(-c3ccncc3)ccnc12 [ocinaplon]
inactive: 1 nM 0.32% | 8.33 nM -1.43% | 100 nM -0.52% | 833.33 nM -3.04% | 10000 nM -0.62%

CCc1cc2c(cc1N1CCC(N3CCOCC3)CC1)C(C)(C)c1[nH]c3cc(C#N)ccc3c1C2=O [alectinib]
inactive: 1 nM 0.52% | 8.33 nM 1.4% | 100 nM -0.38% | 833.33 nM -1.14% | 10000 nM 0.15%

CC[C@@](C)(Nc1ccnc(-c2c[nH]c3ncccc23)n1)C(=O)NCC(F)(F)F [decernotinib]
inactive: 1 nM -1.03% | 8.33 nM 0.41% | 100 nM -0.04% | 833.33 nM 1.86% | 10000 nM 2.32%

N#C/C(=C\c1ccc(O)c(O)c1)C(=O)NCCCCc1ccccc1
inactive: 1 nM 0.51% | 8.33 nM 1.37% | 100 nM 1.91% | 833.33 nM 0.14% | 10000 nM -0.03%

CCCCCCCCCCCCCCCCCCCCCC(=O)Nc1ccn([C@@H]2O[C@H](CO)[C@@H](O)[C@@H]2O)c(=O)n1 [enocitabine]
inactive: 1 nM -3% | 8.33 nM -4.05% | 100 nM -1.69% | 833.33 nM -5.11% | 10000 nM -4.84%

CN1[C@H]2C[C@H](OC(=O)[C@H](CO)c3ccccc3)C[C@@H]1[C@@H](O)C2 [anisodamine]
inactive: 1 nM 1.04% | 8.33 nM 2.56% | 100 nM 3.99% | 833.33 nM 5.76% | 10000 nM 3.66%

CC(=O)c1ccc2c(c1)N(CCCN(C)C)c1ccccc1S2 [acepromazine]
inactive: 1 nM -0.95% | 8.33 nM 1.58% | 100 nM -2.17% | 833.33 nM -3.24% | 10000 nM -1.2%

CCCN1CC(NS(=O)(=O)N(CC)CC)CC2Cc3c(O)cccc3CC21 (stereo not given) [quinagolide]
inactive: 1 nM -1.57% | 8.33 nM -0.18% | 100 nM -0.29% | 833.33 nM -13.8% | 10000 nM -6.37%

CC(N)Cc1ccc(O)cc1 (stereo not given) [hydroxyamphetamine]
inactive: 1 nM 1.55% | 8.33 nM -1.8% | 100 nM 2.28% | 833.33 nM 0.63% | 10000 nM 1.86%

COC(=O)Nc1nc2cc(C(=O)c3ccccc3)ccc2[nH]1 [mebendazole]
inactive: 1 nM -1.33% | 8.33 nM 0.93% | 100 nM -0.07% | 833.33 nM 0.95% | 10000 nM 0.89%

CCOC(=O)c1ccc(N)cc1 [benzocaine]
inactive: 1 nM -3.23% | 8.33 nM -2.13% | 100 nM -1.89% | 833.33 nM -4.68% | 10000 nM -1.78%

CNCCC=C1c2ccccc2CCc2ccccc21 [nortriptyline]
inactive: 1 nM 1.29% | 8.33 nM -0.85% | 100 nM 0.56% | 833.33 nM 1.26% | 10000 nM -4.8%

CN1CCN(c2ncc(-c3cc(Cl)cc(Cl)c3Cl)c(N)n2)CC1 [sipatrigine]
inactive: 1 nM -3.16% | 8.33 nM -4.99% | 100 nM -2.74% | 833.33 nM -3.24% | 10000 nM 2.7%

CN(C)CC[C@@](O)(c1ccccc1)c1ccccc1Cl [clofedanol]
inactive: 1 nM 1.53% | 8.33 nM 1.3% | 100 nM 1.86% | 833.33 nM 1.12% | 10000 nM 2.42%

N#Cc1ccc(N(Cc2ccc(Br)cc2)n2cnnc2)cc1
inactive: 1 nM 1.03% | 8.33 nM -0.63% | 100 nM 3.36% | 833.33 nM 2.99% | 10000 nM -2.52%

O=C(O)CCc1ccc(NCc2cccc(Oc3ccccc3)c2)cc1
inactive: 1 nM 1.33% | 8.33 nM -1.1% | 100 nM -1.51% | 833.33 nM -0.16% | 10000 nM -0.27%

C[C@@H]1C[C@H]2[C@@H]3CCC4=CC(=O)C=C[C@]4(C)[C@@]3(F)[C@@H](O)C[C@]2(C)[C@@]1(O)C(=O)COP(=O)(O)O
inactive: 1 nM -1.27% | 8.33 nM 0.18% | 100 nM -1.45% | 833.33 nM -3.81% | 10000 nM 0.77%

COc1cc2c(NC3CCN(C4CCCCC4)CC3)nc(N3CCCN(C(C)C)CC3)nc2cc1OCCCN1CCCCC1
inactive: 1 nM -0.42% | 8.33 nM 1.56% | 100 nM 0.26% | 833.33 nM -2.24% | 10000 nM 15%

O=c1c(O)c(-c2ccc(O)c(O)c2)oc2cc(O)cc(O)c12 [quercetin]
inactive: 1 nM 1.33% | 8.33 nM 0.85% | 100 nM 0.21% | 833.33 nM 1.78% | 10000 nM 3.03%

CC(C)NNC(=O)c1ccncc1 [iproniazid]
inactive: 1 nM 0.77% | 8.33 nM -0.06% | 100 nM 0.89% | 833.33 nM 0.46% | 10000 nM -1.76%

Cc1n[nH]c(C)c1Cc1sc2c(c1C(=O)N1C[C@H](O)CO1)c(=O)n(C)c(=O)n2CC(C)C
inactive: 1 nM 1.42% | 8.33 nM 3.88% | 100 nM 0.66% | 833.33 nM 1.3% | 10000 nM 1.69%

Oc1ccc(C(O)CNCCCCCCNCC(O)c2ccc(O)c(O)c2)cc1O (stereo not given) [hexoprenaline]
inactive: 1 nM -3.2% | 8.33 nM 0.65% | 100 nM 2.27% | 833.33 nM -1.49% | 10000 nM -2.87%

OC[C@H]1O[C@@H](c2ccc(F)c(Cc3cc4ccccc4s3)c2)[C@H](O)[C@@H](O)[C@@H]1O [ipragliflozin-L-proline]
inactive: 1 nM 0.82% | 8.33 nM -0.16% | 100 nM 0.41% | 833.33 nM 0.42% | 10000 nM 0.4%

CCC(c1ccccc1)c1c(O)c2ccccc2oc1=O (stereo not given) [phenprocoumon]
inactive: 1 nM -0.55% | 8.33 nM 0.6% | 100 nM 1.1% | 833.33 nM -0.13% | 10000 nM -0.87%

Cn1c(=O)n(-c2ccc(C(C)(C)C#N)cc2)c2c3cc(-c4cnc5ccccc5c4)ccc3ncc21
inactive: 1 nM 1.43% | 8.33 nM -0.22% | 100 nM 0.93% | 833.33 nM -5.08% | 10000 nM -5.4%

c1ccc(-c2nn3c(c2-c2ccnc4cc(OCCN5CCOCC5)ccc24)CCC3)nc1
inactive: 1 nM -0.68% | 8.33 nM 0.41% | 100 nM 1.87% | 833.33 nM -0.96% | 10000 nM 0.94%

CNC(=O)c1ccc2c(c1)S(=O)(=O)c1ccccc1C2=O
inactive: 1 nM 0.15% | 8.33 nM 0.66% | 100 nM 1.63% | 833.33 nM -1.32% | 10000 nM -0.42%

CN(C(=O)/C=C/c1ccoc1)[C@@H]1CC[C@@]2(O)[C@H]3Cc4ccc(O)c5c4[C@@]2(CCN3CC2CC2)[C@H]1O5 [nalfurafine]
inactive: 1 nM -5.32% | 8.33 nM -1.02% | 100 nM 0.43% | 833.33 nM -2.31% | 10000 nM -1.57%

CC(=O)NS(=O)(=O)c1ccc(N)cc1 [sulfacetamide]
inactive: 1 nM 0.35% | 8.33 nM 2.07% | 100 nM 1.95% | 833.33 nM 2.14% | 10000 nM 0.21%

C[C@H](Nc1cc(-c2cnn(C)c2)cc(Nc2cnccn2)n1)c1ccc(F)cc1
inactive: 1 nM 1.93% | 8.33 nM 1.68% | 100 nM 2.86% | 833.33 nM -4.39% | 10000 nM -8.8%

Cc1cc(SCc2sc(-c3ccc(C(F)(F)F)c(F)c3)nc2C)ccc1OCC(=O)O
inactive: 1 nM 0.88% | 8.33 nM 1.12% | 100 nM -2.76% | 833.33 nM -1.29% | 10000 nM -1.19%

Nc1c(CC(=O)O)cccc1C(=O)c1ccc(Br)cc1 [bromfenac]
inactive: 1 nM -1.88% | 8.33 nM 0.84% | 100 nM -0.8% | 833.33 nM -0.93% | 10000 nM -0.48%

CN(C)CCCC(=O)Nc1ccc(C(=O)Nc2cccc(Nc3ncc(Cl)c(-c4c[nH]c5ccccc45)n3)c2)cc1
inactive: 1 nM 1% | 8.33 nM -3.04% | 100 nM -1.78% | 833.33 nM -0.35% | 10000 nM -3.93%

O=C(NCCO)c1cccc(-c2cc(Nc3ccc(OC(F)(F)F)cc3)ncn2)c1
inactive: 1 nM 0.82% | 8.33 nM 1.06% | 100 nM 2.91% | 833.33 nM 3.22% | 10000 nM 0.55%

Cc1cc(/C=C/c2ccc3cc(N(C)C)ccc3[n+]2C)c(C)n1-c1ccccc1 [pyrvinium-pamoate]
inactive: 1 nM -1.06% | 8.33 nM -0.84% | 100 nM -3.02% | 833.33 nM -2.46% | 10000 nM -13.7%

C[C@](N)(Cc1ccc(O)cc1)C(=O)O [metirosine]
inactive: 1 nM 2.52% | 8.33 nM 2.13% | 100 nM 7.36% | 833.33 nM 2.34% | 10000 nM 2.26%

O=C(NCCN1CCC2(CC1)C(=O)NCN2c1cccc(F)c1)c1ccc2ccccc2c1
inactive: 1 nM 0.75% | 8.33 nM 3.53% | 100 nM 1.66% | 833.33 nM 1.45%
active: 10000 nM 83.1%

Cc1cccc(Nc2ccncc2S(=O)(=O)NC(=O)NC(C)C)c1 [torasemide]
inactive: 1 nM -0.3% | 8.33 nM -0.37% | 100 nM -0.51% | 833.33 nM -1.03% | 10000 nM -1.02%

COc1cc2c(cc1OC)[C@@H](Cc1cc(OC)c(OC)c(OC)c1)[N+](C)(CCCOC(=O)CC/C=C/CCC(=O)OCCC[N+]1(C)CCc3cc(OC)c(OC)cc3[C@H]1Cc1cc(OC)c(OC)c(OC)c1)CC2 (stereo not given in full) [mivacurium]
inactive: 1 nM -2.73% | 8.33 nM -1.95% | 100 nM 2.74% | 833.33 nM 3.32% | 10000 nM 0.83%
